Screening data from PubChem BioAssay.
HSD17B inh = inhibitors of human HSD17B10 dehydrogenase; Q99714; recombinant HSD17B10, NADH fluorescence kinetic; Potency, µM (titrated, usually from 57.1 µM), for the others: top-dose activity change, negative = inhibition, usual class: inhibitors; 7.6% of 75,000 active;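 further: the protocol describes HADH2 (HSD17B10) and not the HSD17B4 of the title; potency means the concentration at half of the fitted maximal effect; on the % scale 0 is the no-effect control and ±100 the full control effect; nearly all actives have a fitted effect of over 70% in size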
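Enzyme plus compound, 15 min room temperature; substrate mix added (NAD+ 1 mM, beta-hydroxybutyryl-CoA 90 uM final); plates read kinetically for NADH fluorescence. HADH2 was His-tagged, E. coli-derived, 20 nM.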
AID923 = qHTS Assay for Allosteric/Competitive Inhibitors of Caspase-1: Spectroscopic Profiling in AFC Spectral Region | compound fluorescence, AFC spectral region (405/520 nm) | Potency, µM (doses to about 57.5 µM), inactives show at the highest dose fluorescence increase, most hits filed as activators | 1.1% of 75,000 active | AID 923, 2007; further: potency means the concentration at half of the fitted maximal effect; 0% is about no effect
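Baseline compound fluorescence (AFC region, 405 nm ex/520 nm em) taken from the intercept of kinetic reads with 50 nM caspase-1 and 5 uM Ac-WEHD-AFC; normalized to an on-plate AFC standard curve; compounds titrated up to 57 uM.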
CRE Fsk mod = modulators of forskolin-stimulated CRE signaling in CHO cells; 2.5% of 71,000 active; AID 662; Potency, µM (doses to about 38.2 µM), for inactives: at the top dose activity change, negative = inhibition, most hits filed as activators; CHO CRE-bla reporter (cAMP response element driving beta-lactamase), forskolin EC10, beta-lactamase ratio; active means well fitted activation curve with a large enough effect in the signal ratio, with a control signal flat, not every such curve was filed as active; inconclusive means small, poorly fitted or top-dose-only effect, or effect the other way, or a change in a side signal; the % refers to the signal ratio; further: potency means the concentration at half of the fitted maximal effect; % of control where 0% means no effect
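Beta-lactamase reporter under a cAMP responsive element in CHO cells; compounds tested in titration series against EC10 NKH 477, 3 h at 37 °C. Read-out: CCF4 FRET ratio 460nm/530nm (excitation 405nm) giving %Activity, fitted to AC50.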
A350 fluor = A350 region autofluorescence | 11% of 59,000 active | AID 590 | max dye-equivalent concentration, M | Compound autofluorescence, 340/450 nm, Alexa 350 dye-equivalents; stronger effect = higher value; in the data active means max dye-equivalent concentration above about 10 nM; inconclusive means mostly about 1.1 nM to 9.6 nM
4-MU autofl = compound fluoresces in the 4-MU spectral region | compound autofluorescence, 340/450 nm, 4-MU equivalents; stronger effect = higher value | max dye-equivalent concentration, M | 11% of 59,000 active; in the data active means max dye-equivalent concentration above about 10 nM; inconclusive means mostly about 1.1 nM to 9.6 nM
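Intrinsic fluorescence at 340/450 nm (ex/em) was read after 15 min at room temperature in pH 8.0, 100 mM Tris. Each compound concentration expressed as 4-MU-equivalent concentration from a six-point 4-MU standard series on each plate.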
HADH2 inh = inhibitors of human HADH2 dehydrogenase; recombinant HADH2, NADH fluorescence, beta-hydroxybutyryl-CoA; Potency, µM (titrated, usually from 57.1 µM), without a hit: at the highest dose activity change, negative = inhibition, hits mostly inhibitors; 3.4% of 73,000 active; AID 886; further: potency means the concentration at half of the fitted maximal effect; on the % scale 0 is the no-effect control and ±100 the full control effect; nearly all actives have a fitted effect of over 60% in size
Target sequence (Q99714 whole entry, looked up, one chain of several): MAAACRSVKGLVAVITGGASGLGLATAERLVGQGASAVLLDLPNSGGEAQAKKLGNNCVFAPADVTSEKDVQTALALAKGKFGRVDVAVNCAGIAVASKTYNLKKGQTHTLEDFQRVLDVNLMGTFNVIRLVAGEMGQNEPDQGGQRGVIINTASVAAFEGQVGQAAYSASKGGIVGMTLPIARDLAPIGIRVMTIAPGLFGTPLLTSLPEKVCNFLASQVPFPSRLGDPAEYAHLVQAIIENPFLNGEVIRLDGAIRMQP
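20 nM HADH2 + cpd, 15 min RT; add 1 mM NAD+/90 uM beta-hydroxybutyryl-CoA; kinetic fluorescence 360/450 nm, 4 min. Tris-HCl pH 9.0, 0.01% Tween-20.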
* hit, by the source's call; i = inactive; ? = inconclusive; . = no result given; [ ] = another dose, or the depositor's remark. Hits are enriched below; roughly 14% of the tested compounds scored in any of these assays. Unless noted, the call rests on the fitted dose curve; in most records, active means well fitted curve in the direction sought with a large enough effect; inconclusive means small, poorly fitted or top-dose-only effect, or another doubt; inactive means no such curve, though single readings can be large; an effect the other way counts as inactive or inconclusive.

SMILES	HSD17B inh	AID923	CRE Fsk mod	A350 fluor	4-MU autofl	HADH2 inh
Cc1c(-c2ccccc2)sc(N)c1C(=O)N1CCOCC1	32µM*	14%	2%	1e-08M*	?	2µM*
Cc1nc(N2CCC(C)CC2)c2oc3ccccc3c2n1	73%	0%	?	i	i	-22%
Cc1noc(C)c1C(=O)N1CCC2(CC1)CN(c1cccc(-c3ccccc3)c1)C2	25µM*	1%	6%	i	i	2%
CCN(CC)CCNC(=O)c1ccccc1N	.	.	.	1e-07M*	8.7e-08M*	.
Cc1noc(C)c1C(=O)Nc1ccc2c(c1)CCC2	3%	-1%	5%	i	i	21%
COc1ccc(Br)cc1C(=O)Nc1cccc(NC(=O)c2ccco2)c1	?	1%	?	.	.	-14%[11.4 µM]
COC(=O)[C@@]1(Cc2ccc(OC)cc2)[C@H]2c3cc(C(=O)N4CCCC4)n(CCc4ccccn4)c3C[C@H]2CN1C(=O)c1ccccc1	-7%	0%	?	.	.	-6%
COc1ccc2nc3oc(C(=O)N4CCN(c5cccc(Cl)c5)CC4)cc3cc2c1	-9%	0%	?	?	?	0%
COC(c1ccccc1)C(C)C(OC)C(C)C(OC)C(C)C(C)=O (stereo not drawn)	5%[11.4 µM]	-2%[11.5 µM]	.	.	.	0%[11.4 µM]
CC(=O)N(CCc1ccccc1C)Cc1cc2cc3c(cc2[nH]c1=O)OCO3	10µM*	1%	5%	1.2e-07M*	1.3e-07M*	15%
COc1cc(-c2nnc(SCC(=O)N3CCCC3)o2)cc(OC)c1OC	-17%	-1%	?	i	i	?
CCCn1c(C)nc2c(NCCCN3CCCCC3C)nc(C)nc21 (stereo not drawn)	3%	-1%	4%	.	.	5%
Cc1noc(C)c1CSc1nc2ccccc2c(=O)n1-c1ccc(F)cc1F	-2%	0%	?	i	i	-2%
CC(=O)Nc1ccc(S(=O)(=O)N2CCC(NC(C)=O)(c3cccc(F)c3)CC2)cc1	17%	2%	0%	i	i	1%
CCc1ccc2[nH]c(=O)c(CN(CCO)C(=O)NCc3ccccc3)cc2c1	?	2%	-7%	?	i	2%
Cc1noc(C)c1C(=O)N1CCC2(CC1)CCN(c1cccc(-c3ccccc3)c1)CC2	?	3%	-3%	i	i	-11%
O=C(O)CCCCCN=C1CCc2ccccc2N1	2%	2%	-12%	i	i	-2%
CCOc1cc(C2C3=C(CCCC3=O)NC3=C2C(=O)CCC3)ccc1OCCO	-14%	4%	-6%	2.5e-08M*	2.5e-08M*	-4%
CCOC(=O)N1CCN(C(=O)CSc2nc3c([nH]c4ccccc43)c(=O)n2C)CC1	-26%	4%	-5%	.	.	-2%
CN(C)/C=N/c1nc2ccc3c(c2s1)CCCC3	-12%	0%	6%	2.8e-08M*	3.1e-08M*	7%
CCN(CC)CCCN(Cc1cc2cc3c(cc2[nH]c1=O)OCO3)C(=O)Nc1ccccc1OC	32µM*	1%	-5%	1.9e-07M*	2.2e-07M*	-13%
COCCN1CC(O)=C(c2nc3ccccc3c(=O)[nH]2)C1=N	25µM*	1%	?	?	1e-08M*	35%
CN(C)Cc1ccccc1-c1nccc(N(C)C)n1	4%	0%	0%	i	i	-4%
O=C1NC(=O)c2c(NC(=O)C3CCCO3)cccc21 (stereo not drawn)	32µM*	1%	?	2.8e-07M*	2.2e-07M*	?
CCN(CC)CCCC(C)n1c(-c2ccccc2)nc2c(NCCOC)nc(C)nc21 (stereo not drawn)	25µM*	-1%	2%	.	.	?
SMILES	HSD17B inh	AID923	CRE Fsk mod	A350 fluor	4-MU autofl	HADH2 inh
CCn1c(=S)sc2c(=O)[nH]c(C)nc21	-5%	1%	-3%	?	i	-14%
CCN1C(=O)[C@H]2[C@@H]3[C@H](O)C=CC(=O)[C@H]3CC[C@H]2C1=O	6%[11.4 µM]	-1%[11.5 µM]	.	.	.	-3%[11.4 µM]
Cn1c(=O)c2c(nc(CN3CCc4ccccc4C3)n2Cc2ccccc2)n(C)c1=O	?	4%	0%	i	i	17%
CC1(C)Cc2c(C#N)c(SCCC#N)nc(N3CCOCC3)c2CS1	.	.	.	?	i	.
COC(=O)c1[nH]c2ccc(C)cc2c1NC(=O)CN1CCC(C)CC1	32µM*	-1%	16%	?	?	-16%
CCOC(=O)c1oc2ccccc2c1NC(=O)c1ccc(S(=O)(=O)N2CCCC2)cc1	25µM*	-2%	?	4.8e-08M*	3.6e-08M*	17%
CCC(=O)Nc1nc2ccccc2n1CCN(C)C	.	.	.	3e-08M*	2.6e-08M*	.
NNC(=O)[C@@H](O)[C@H](O)C(=O)NN	0%[11.4 µM]	3%[11.5 µM]	14%[7.6 µM]	i	i	6%[11.4 µM]
CCOC(=O)c1cnc(-n2nc(C)cc2C)nc1NC	25µM*	-1%	3%	i	i	?
CC(=O)NC(CCS(C)(=O)=O)C(=O)Nc1ccc2c(c1)OCO2 (stereo not drawn)	1%	0%	-2%	.	.	?
Cc1ccccc1-n1c(=O)cc(NCc2ccc3c(c2)OCO3)[nH]c1=O	-8%	0%	?	i	i	-3%
NCCC[C@@H](CC(=O)N[C@@H]1CCNC[C@H]1C(=O)N[C@H](CC(=O)N[C@@H](CCC(=O)O)CC(=O)O)Cc1c[nH]c2ccccc12)NC(=O)C[C@H](Cc1c[nH]c2ccccc12)NC(=O)[C@@H]1CCCC[C@H]1N	.	.	-7%	.	.	13%
Cc1csc2nc(CSc3nc4ccccc4o3)c(Br)n12	-7%	1%	2.5µM*	1.1e-08M*	1.1e-08M*	-11%
N#CCCn1ncn(-c2ccccc2)c1=S	9%	0%	14%	i	i	-3%
COc1cc2c(cc1NC(=O)c1cncc(Br)c1)oc1ccccc12	134%	15%	?	2.5e-07M*	1.7e-07M*	154%
CC(C)CN(C(=O)COC(=O)c1cc2ccccc2oc1=O)C1CCS(=O)(=O)C1 (stereo not drawn)	32µM*	-1%	-6%	8.1e-08M*	5.6e-08M*	?
CC(=O)NCCc1nc2ccccc2[nH]1	5%	1%	-8%	.	.	2%
CCOC(=O)C1CCN(Cc2c(O)ccc3ccccc23)CC1	?	1%	-9%	9.3e-08M*	8.5e-08M*	-5%
Nc1nc2ncc(=O)[nH]c2c(=O)[nH]1	25µM*	6%	.	.	.	.
Cc1cccn2c(N)c(-c3ccccc3)nc12	32µM*	12%	-4%	8.5e-07M*	8.9e-07M*	32µM*
CC1=C(C#N)c2nc(N)c(C#N)c(C)c2/C1=C\c1ccccc1	32µM*	-2%	3%	3.1e-08M*	3.7e-08M*	?
